Here are results for seven sequences from the supplement of paper PMC10338343.

± gives the standard deviation. Bounds are passed on as bounds.
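Further: 1 nM active piRISC with 0.1 nM target library at 33 °C single turnover.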

The test relates to MILI (PIWIL2) piRISC loaded with L1MC piRNA (26 nt). The experiment in a line: pre-steady-state target cleavage rate (min^-1); guide: L1MC piRNA 5'p-UAACUAAAUACUAUGCAAGCUGUAGG; MIWI and MILI are mouse PIWI proteins and EfPiwi is from a freshwater sponge; tags in brackets are library labels; higher = faster piRNA-guided slicing of the target. Particulars: auxiliary factor: none (no GTSF1). An outline of the steps:
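A burst-and-steady-state fit was used to obtain the pre-steady-state cleavage rate. The input data were sequencing reads of uncleaved targets, normalised to depth and to weakly complementary targets, from a […] transcribed, DNA-blocked target RNA library mixed with 1 nM active affinity-purified piRISC holding one synthetic guide, with or without 500 nM GTSF1 partner protein, in HEPES–potassium acetate buffer at 33 °C for 0–8 or 0–960 min. Three trials were pooled and k3 was capped at 0.0001 min^-1.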
UCCUGGAUGUCGAACCAUACAAUUUAGUUA: the “pre-steady-state target cleavage rate” value was under 0.0001.
As for UCCUGGAUCAGCUACCAUAGUAUUUUCAAA, the “pre-steady-state target cleavage rate” value was under 0.0001.
With UCCUGGAUGUCCAACCAUAGUAUUUAGUAA the figure was under 0.0001.
Next, UCCUGGAUGUCGAAGCAGUAGUAUUUAGUUA: under 0.0001.
Next, UCCUGGUACAGCUUGCAUAGCUAUUUAGUUA: 0.0041 ± 0.004.
Turning to UCCUGGAUGUCGAACGUUACUUUUUAGUUA, the “pre-steady-state target cleavage rate” value was under 0.0001.
Next, UCCUGGAUGUCGAACGUAAGUAUUUUGUUA: under 0.0001.
